Compounds without any hit were thinned out: in the full panel of roughly 79,000, 15% have a hit. Calls of active or inactive are those of the source. Rule as the data show it: active = growth inhibition above about 70%; inactive = the rest.
Experiment: NCI Yeast Anticancer Drug Screen. Data for the cln2 rad14 strain (AID 165);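 also: 0% = growth equal to vehicle treated cultures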
Details: S. cerevisiae cln2 rad14 strain, at 50.0 µM, hits give high values
Summary of the method: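 Yeast strain cln2 rad14, bearing defects in cell cycle control and DNA repair, serves as the test system; values reflect growth inhibition compared with vehicle.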

Row | Structure (SMILES) | growth inhibition
1 | c1ccc(N2C3Sc4ncccc4C2Sc2ncccc23)cc1 | 6.1% (inactive)
2 | OC1(C(O)(c2ccc(-c3ccccc3)cc2)c2ccc(-c3ccccc3)cc2)CCCCC1 | -14.6% (inactive)
3 | COc1cc(/C=C2\SC(=S)N(/C=C(/C#N)C(=O)c3ccc4ccccc4c3)C2=O)cc(OC)c1OC | 3.45% (inactive)
4 | O=C1CCN2C(=O)CCN12 | 14.8% (inactive)
5 | CC(=O)Nc1c(C)ncn(-c2ccccc2)c1=O | -28.4% (inactive)
6 | CCNc1ncc2nc(CC(=O)OC)c(=O)n(CC)c2n1 | -75.6% (inactive)
7 | CC(=O)OC1C(C(O)CO)OC2OC(C)(C)OC21 (stereo not given) | -58.8% (inactive)
8 | CC(C)=CCC/C(C)=C/CC/C(C)=C/C1CCC(=O)C1(C)C (stereo not given) | -16.6% (inactive)
9 | CCOc1ccccc1NC(=O)C(=O)C(c1ccccc1)S(=O)(=O)Cc1ccccc1 (stereo not given) | 5.45% (inactive)
10 | Oc1ccc2ccccc2c1-c1c(OC(c2ccccc2)c2ccccc2)ccc2ccccc12 | -29.4% (inactive)
11 | NC(N)=N/N=C(\c1nc2ccc([N+](=O)[O-])cc2[nH]c1=O)C(O)c1ccc([N+](=O)[O-])cc1 (stereo not given) | -24.1% (inactive)
12 | CCOC(=O)CC1C(C)C(C)NC(C)C1C (stereo not given) | 12.1% (inactive)
13 | O=C1CCCCC1N1CCCCC1 (stereo not given) | 2.65% (inactive)
14 | CN(C)C(=O)c1cccnc1 | 27.1% (inactive)
15 | CC(CCC(=O)O)[C@H]1CCC2[C@@H]3C(=O)C[C@@H]4CC(O)CC[C@]4(C)C3CC[C@@]21C (stereo not given in full) | 35.8% (inactive)
16 | CCC(c1ccccc1)c1cc(C(C)(C)C)cc(C(C)(C)C)c1O (stereo not given) | -2.25% (inactive)
17 | CC(=O)Nc1ccc(S(=O)(=O)O)nc1 | 16.8% (inactive)
18 | CCCCCCc1ccc2c3cccc4cccc(c5cccc1c52)c43 | -34.2% (inactive)
19 | CCCCCCC(C)(O)C(C)O (stereo not given) | 14.9% (inactive)
20 | CN=C1SC(C)(C)NN1C | -32% (inactive)

Row | Structure (SMILES) | growth inhibition
21 | CCSC(SCC)C(NC(C)=O)C(O)C(O)COC(=O)c1ccccc1 (stereo not given) | 12% (inactive)
22 | c1ccc(CSc2ccc3ccccc3c2)cc1 | -51.8% (inactive)
23 | COC(OC)c1cccnc1C | 6.65% (inactive)
24 | O=C(C(=O)c1cccc(Cl)c1)c1ccccc1 | 2.85% (inactive)
25 | COc1ccc(C(CCl)(CCl)c2ccc(OC)c(C)c2)cc1C | -4.05% (inactive)
26 | CC(=O)C1=CN(Cc2ccccc2)C(O)CC1C(N)=O (stereo not given) | 10.8% (inactive)
27 | O=C(Nc1cc([N+](=O)[O-])ccc1F)Oc1ccc(OCc2ccccc2)cc1 | -47.2% (inactive)
28 | CCOC(=O)c1ccc(NCc2nc3ccccc3nc2C)cc1 | -29.1% (inactive)
29 | COC(=O)Nc1cccc(NC(=O)C(=O)O)c1 | -29.4% (inactive)
30 | O=C1c2ccccc2C(=O)N1/N=N/N1C(=O)c2ccccc2C1=O | 96.1% (active)
31 | OC1CCC(O)[C@H]2[C@@H]1[C@@H]1S[C@H]2c2ccccc21 (stereo not given in full) | 1.7% (inactive)
32 | CC(C)(C)C(=O)CC(=O)C(C)(C)C.[Cu] | -56.6% (inactive)
33 | O.O.[Cl][Pt+2][Cl].[NH-]CC1(C[NH-])CCCCC1 | 18.5% (inactive)
34 | COc1cccc(CC2C(=O)N=C(NC(C)=O)N2C)c1OC(C)=O (stereo not given) | -11.7% (inactive)
35 | O=C(COc1cc(Cl)c(Cl)cc1Cl)Oc1ccccc1 | -8.85% (inactive)
36 | COC(=O)/C=C(\C(=O)OC)C(C(=O)c1ccccc1)=P(c1ccccc1)(c1ccccc1)c1ccccc1 | -26.5% (inactive)
37 | CCCSc1ccc2c3c(cccc13)C(=O)OC2=O | 45.6% (inactive)
38 | O=S1(=O)c2ccc(cc2)N=CC=Nc2ccc1cc2 | -2.4% (inactive)
39 | CC1CCc2c(O)ccc(O)c21 (stereo not given) | -15.2% (inactive)
40 | COc1ccc(OC2OC(CO)C(OCc3ccccc3)C(OCc3ccccc3)C2OCc2ccccc2)cc1 (stereo not given) | 2.4% (inactive)

Reference: PubChem BioAssay (NCI)
